# The list is not random: actives were taken first. Their share in the collection is about 3%.
# SKKanGAS inh = inhibitors of SKKanGAS S. pyogenes growth in kanamycin (SK-promoter or general growth effect); inhibition, % at 7.5 µM; AID 1662; BacTiter-Glo, 6 h; actives 1.3% (n = 300,000);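 active means mean replicate score, as percent of positive control median, at least 50; inconclusive means mean below 50 but one replicate at or above 50; inactive means mean and every replicate below 50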;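 further: strain carries kanamycin resistance gene driven by streptokinase promoter and grows in 40 µg/ml kanamycin; loss of luminescence reflects streptokinase promoter inhibition or plain growth inhibition; 0% = median of DMSO wells and 100% = positive control at its reference dose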
# aSyn 5UTR inh = MLPCN primary screen, SNCA 5' untranslated region. alpha-synuclein 5'UTR reporter, inhibitor activity. inhibition, % (tested at 7.5 µM). actives 0.82% (n = 300,000). AID 1813; in the data active means inhibition above about 60%; inconclusive means no clear call, values can overlap the other calls;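 further: H4 neuroglioblastoma cells stably carrying SNCA 5'UTR luciferase fusion; 0% = DMSO wells and 100% = positive control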
# CSC inhib = blocks cancer stem cells; inhibition, % at 7.5 µM; AID 2717; cancer stem cell-like cells viability, luminescence; actives 1.1% (n = 300,000); in the data active means inhibition above about 75%; inconclusive means no clear call, values can overlap the other calls; tested in HMLE shEcad cells
# IEC-6 cytotox = kills IEC-6 intestinal cells in KLF5 counter-screen; IEC-6 cytotoxicity, luminescence viability; inhibition, % at 5 µM; actives 0.78% (n = 290,000); in the data active means inhibition above about 22%;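 further: 0% = plate median of test compound wells and 100% = cytotoxic reference compound wells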
# KLF5 inh = kruppel-like factor 5 inhibition; DLD-1 KLF5 promoter-luciferase reporter, luminescence; inhibition, % at 5 µM; actives 0.23% (n = 290,000);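 active means inhibition above a per-plate limit of that plate's mean compound inhibition plus 3 SD, cut at about 60% in these data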;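 further: 0% = DMSO wells and 100% = LY294002 at 200 µM; higher means less KLF5 promoter-driven luciferase light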
# * marks the source's active call; other numbers are inactive results; ? = inconclusive; / = no result given.
SMILES,SKKanGAS inh,aSyn 5UTR inh,CSC inhib,IEC-6 cytotox,KLF5 inh
Cc1cc(Nc2ccccc2)nc(-c2ccccc2O)n1,4.0,-100.7,80.3*,7.0,-53.9
COc1cc(-c2ccc(NC(=O)NC3CC3)c(OC)c2)ccc1NC(=O)NC1CC1,54.5*,-99.1,15.5,-1.4,17.4
Cc1ccc(SCC(=O)c2c(C)nc3cc(C)ccn23)cc1,7.9,-11.8,5.2,7.0,-10.3
COC(=O)CS(=O)(=O)c1nnc([C@H](Cc2ccccc2)NC(=O)OC(C)(C)C)o1,-2.2,19.5,91.3*,1.2,-14.3
Cc1cccc(C)c1OC(=O)C(c1ccccc1)c1ccccc1,70.9*,-2.3,/,3.4,-23.8
CN(C(=O)CN1C(=O)NC(c2ccccc2)(c2ccccc2)C1=O)C1CCS(=O)(=O)C1 (centres undefined),/,/,-12.0,/,/
COC(=O)c1ccccc1NC(=O)COC(=O)CO/N=C(\C)c1ccc2c(c1)OCO2,-3.3,2.9,-10.6,-0.5,-28.0
CCOC(=O)c1c(C)oc2c(F)c(F)c(F)c(F)c2c1=O,4.3,-85.3,90.0*,2.7,-8.4
COc1ccc(C(=O)Nc2cccc(/C=C(\CCC(=O)O)c3nc4ccccc4s3)c2)cc1,51.8*,-3.3,-9.7,2.6,-26.2
O=C(O)c1ccc(Nc2cc(Cl)c3nonc3c2[N+](=O)[O-])cc1,-30.3,-37.0,-0.8,1.6,-15.1
COc1cccc(C(=O)NNC(=O)C(=O)Nc2cccc(Cl)c2C)c1,26.8,-13.5,/,-2.9,-10.8
COc1ccccc1C(=O)Nc1ccnn1C1CCN(C(=O)c2ccoc2C)CC1,-1.2,-27.5,-7.6,2.4,-25.5
CNC(=O)/C(=C\c1ccc2c(c1)OCO2)NC(=O)c1ccc(Br)cc1,-1.5,0.5,0.3,4.0,-24.9
C/C(=N\NC(=O)CSc1nc(C)[nH]c1[N+](=O)[O-])c1ccc(F)cc1,56.1*,-109.0,-3.0,0.3,0.7
CCCc1cc(-c2[nH]ncc2-c2ccc(C(=O)OCC)o2)c(O)cc1O,-0.7,-19.4,51.5,-5.6,-24.3
O=C(Nc1ccc(CN2CCCCC2)cc1)Nc1ccc(Br)cc1Cl,3.3,-26.8,/,3.0,8.5
O=C(OC(C(=O)NC1CCCCC1)c1ccccc1F)c1ccco1 (centres undefined),5.7,19.6,3.4,-1.4,-19.6
CC(=NCCc1c(C)[nH]c2ccc(OCc3ccccc3)cc12)C1=C(O)CC(c2ccccc2)CC1=O (centres undefined),8.6,10.4,11.8,-3.9,-32.6
CC(=O)Nc1ccc(NC(=O)CSc2nnc(NC(=O)Cc3ccc(F)cc3)s2)cc1,21.1,-2.8,-28.9,0.2,-20.9
Cc1c(NC(=O)C(C)N(c2ccccc2)S(C)(=O)=O)c(=O)n(-c2ccccc2)n1C (centres undefined),-0.8,2.3,-16.1,-5.8,-33.7
COc1ccc(Cc2noc(CN3CCCC(OCc4ccccn4)C3)n2)cc1OC (centres undefined),0.4,9.0,2.8,-0.7,2.3
CN(C)c1ccc(NC(=O)COC(=O)Cn2nnc3ccccc32)cc1,0.7,13.1,-2.3,2.7,-3.9
COc1ccc(-c2nc3ccccc3s2)cc1O,-0.4,85.4*,25.2,5.7,-63.9
C#CC(=O)N(c1ccc(OC)cc1OC)C(C(=O)NC1CCCC1)c1cccs1 (centres undefined),-13.6,92.0*,-2.0,102.3*,7.1
Cc1occc1C(=O)Nc1nnc(-c2cccs2)s1,-3.9,-351.4,1.2,-5.6,-11.6
SMILES,SKKanGAS inh,aSyn 5UTR inh,CSC inhib,IEC-6 cytotox,KLF5 inh
Oc1cc(OCc2ccccc2)ccc1-c1[nH]ncc1-c1ccccc1,73.1*,1.6,46.6,-0.5,0.3
O=C(Cc1cccc2ccccc12)Nc1c(F)cccc1F,-1.2,-24.7,0.0,-1.4,-53.1
CC1CCCN(S(=O)(=O)c2cc3c4c(c2)C(C)C(=O)N4CCC3)C1 (centres undefined),2.7,3.4,-2.8,0.6,-6.8
CCNC(=O)c1c(NC(=O)c2cc(-c3cc(C)ccc3O)n[nH]2)sc2c1CCCC2,82.3*,14.1,?,-0.6,-30.8
CCOC(=O)c1ccc(N=c2sc(C(=O)OC)cc(=O)n2Cc2ccco2)cc1,-1.5,-7.9,92.4*,-0.9,-6.5
Fc1ccc(NC(=S)Nc2cc(-c3ccccc3)[nH]n2)cc1Cl,32.0,-26.8,87.6*,1.6,-15.3
COc1ccc(-c2c(C#N)c(SCC(=O)c3cc4ccccc4oc3=O)nc(C)c2C(=O)Nc2ccccc2)cc1,26.2,1.8,104.9*,2.1,-26.9
O=C(O)CCCCN1C(=O)/C(=C\c2ccc(OCc3ccccc3)c(OCc3ccccc3)c2)SC1=S,50.1*,-31.6,30.9,-1.3,-11.6
COc1ccccc1NC(=O)c1ccc(CSc2ccccc2)o1,-2.2,-4.2,18.7,-3.7,-10.3
NC(=O)c1ccc(NC(=O)c2ccc3c(c2)CCN3S(=O)(=O)c2ccccc2)cc1,13.2,4.4,-10.8,10.1,-16.0
CSc1ccc(/C=C/c2ccc3cccc(O)c3n2)cc1,100.5*,-51.6,60.6,-2.6,-35.6
Cc1cc(C)n2nc(C(=O)OCC(=O)N3CC(C)CC(C)C3)nc2n1 (centres undefined),-1.5,-8.8,-7.4,/,/
CN1C(=O)/C(=C/c2ccccc2OCc2cccc(F)c2)NC1=S,1.7,22.5,/,-1.6,-10.3
O=C(Nc1ccn(Cc2ccccc2F)n1)c1ccc(COc2ccccc2Cl)cc1,23.2,-32.3,139.0*,-2.7,-3.1
CCCc1ccc(-c2ccc(F)c(N)c2)nc1,5.7,98.8*,33.1,3.5,-13.1
Cc1ccc(C(C)C)cc1OCC(=O)Nc1ccc(N2CCCCC2)cc1,14.5,11.8,23.0,/,/
CC(Oc1cccc(Cl)c1)C(=O)Nc1nc(-c2ccccn2)cs1 (centres undefined),-3.6,63.7*,70.6,/,/
CCC1=C(c2ccc(C)cc2)S(=O)(=O)N=C1N1CCC(C(=O)NCCCN2CCCCC2C)CC1 (centres undefined),-3.0,16.9,-4.9,5.8,-3.4
Cc1ccc(S(=O)(=O)N2[C@@H](c3cccc(Cl)c3)C(C(=O)O)=CC[C@H]2c2cccc(Cl)c2)cc1,/,/,7.1,/,/
Cc1c(NC(=O)C(C)OC(=O)CCc2c[nH]c3ccccc23)c(=O)n(-c2ccccc2)n1C (centres undefined),-3.1,18.8,-2.2,/,/
O=C1CCCc2c1[nH]c1ccc(Cl)cc21,-4.0,63.1*,-11.8,3.6,-21.3
Cc1cc(Nc2cccc(F)c2)nc(-c2ccccc2O)n1,2.2,-5.4,101.6*,1.9,-10.5
Cc1ccc(C(C)C)c(OCc2ccc(C(=O)N/N=C/c3ccc(O)c(O)c3)cc2)c1,30.8,31.3,108.6*,8.2,-28.4
Cn1c(CNC(=O)OC(C)(C)C)nnc1SCC(=O)N1CCOCC1,0.9,-2.9,-10.1,-1.7,12.2
COc1ccc(-c2[nH]c(-c3ccc(C(=O)O)cc3)nc2-c2ccccc2)cc1,10.2,-1.2,-2.6,1.4,5.9
COC(=O)c1ccc2c(=O)n(CCCN3CCOCC3)c(=S)[nH]c2c1,4.7,-5.4,-1.6,0.6,-38.8
CC(=O)N1c2ccc(S(=O)(=O)N3CCC(C(=O)Nc4cc(C)ccn4)CC3)cc2CC1C (centres undefined),52.0*,17.5,-12.4,-1.0,-31.0
